Results: PubChem BioAssay (NCI)
About 83,000 compounds went through this panel and 20% of them were active in at least one assay; those are over-represented in the sample as a whole.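 The test compound was applied at a single concentration to cells in 96-well plates for 48 hours, and percent growth was recorded.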 Unmarked numbers belong to inactive results. The source made the active and inactive calls. How the source made its calls: active means growth percent below 10; inactive means the rest.

test system: BT-549 breast; assay: NCI-60 one-dose screen, 48 h (100 = growth as untreated, 0 = no growth, -100 = all killed); conditions: 10 µM unless noted

Point of comparison: CCN(CC)CCNc1ccc(C)c2sc3cc(C)ccc3c(=O)c12, growth 68.3%. Against it:
- O=[N+]([O-])c1cccc(/C=C/c2ccccn2)c1 — lower, 64.8%
- COc1ccc(-c2nc3ccccn3c2/C=C/C(=O)c2cc(OC)c(OC)c(OC)c2)cc1 — lower, 61.7%
- COc1ccc(/C(C)=C(\c2ccc(Cl)cc2)c2ccc(OCCN3CCCCC3)cc2)cc1F — lower, 60.7%
- CCOc1cccnc1/C=N/NC(N)=S — lower, 51.6%
- CCCCCCCC/C=C/CCCCCCCC1=NCC[N+]1(CCO)CCO — higher, 98.7%
- O=C(Nc1ccccc1)c1sc(-c2cccc(C(F)(F)F)c2)cc1O — higher, 70.8%
- CCN(CC)S(=O)(=O)c1ccc(O)c(NC(=O)c2[nH]c(C)c(C(C)=O)c2CCc2ccc(Cl)cc2)c1 — lower, 40.5%
- COc1ccc(-c2nnc(SCC(=O)NC3=NN=C(c4ccccc4)CS3)o2)cc1 — higher, 104%
- N=C(N)c1ccc(-c2ccc(-c3ccc(Cl)cn3)s2)cc1 — higher, 82.6%
- C[C@@H]1C(=O)N(C[C@H](Cc2ccccc2)N(Cc2ccccc2)Cc2ccccc2)[C@]1(Cc1ccccc1)C(=O)OC(C)(C)C — higher, 85.7%
- COc1cccc(CCC2CCCN(c3cc(C)nc(N)n3)C2)c1 (centres undefined) — lower, 39.1%
- Cc1[nH]c(-c2nc3ccccc3[nH]2)c(C)c1C(=O)N1CCOCC1 — higher, 99%
- CN(C)CCCCNc1ccc(NCCCCN(C)C)c2c1C(=O)c1c(O)ccc(O)c1C2=O — higher, 92%
- COc1cc(C(=O)Nc2cc(O)c(CC=C(C)C)c(O)c2)cc2c1O[C@]1(C)CC[C@@H](O)C(C)(C)[C@H]1C2 — lower, 29.6%
- Nc1nc(Nc2ccc(Cl)cc2)nn1S(=O)(=O)c1ccc(-c2ccc(F)cc2)cc1 — higher, 108%
- Cn1ccc(Cc2cnc(N)s2)n1 — higher, 102%
- CCCCN1CCN(c2ccc3nc(-c4ccc5nc(-c6cc(OC)c(OC)c(OC)c6)[nH]c5c4)[nH]c3c2)CC1 — higher, 80.2%
- CCCCNC(=O)c1cc(NCc2cc(O)ccc2O)ccc1O — lower, 46.1%
- C=CCN1C(=O)[C@]2(SC1=S)[C@H](c1cccc(Cl)c1)CN(C)[C@]21C(=O)NC2C=CC(Cl)=C[C@H]21 (some centres undefined) — lower, 34.1%
- CCOC(=O)c1cnn2c(-c3ccc(Cl)cc3)nc(NCc3ccccc3)nc12 — higher, 101%
- CN(C)CN1CCN(c2ccc3nc(-c4ccc5nc(-c6ccc(C(F)(F)F)cc6)[nH]c5c4)[nH]c3c2)CC1 — higher, 86.2%
- CCc1c(C(=O)N[C@@H]2c3cc(Cl)ccc3CC[C@@H]2O)[nH]c(C)c1C(C)=O — higher, 80.7%
- c1ccc(-c2oc3ccccc3c2-c2ccccc2)cc1 — higher, 106%
- O=C(c1ccccc1)c1ccc(Cl)c([N+](=O)[O-])c1 — higher, 106%
- N=C(N)c1ccc(-c2ccc(-c3ccc(Cl)c(Cl)c3)o2)nc1 — higher, 94.9%
- CCOC(=O)c1ccc(NC(=O)CCCN(CC)CC)cc1 — higher, 83.1%
- C[C@@H]1CC[C@@H]2[C@@H]1[C@H](OC(=O)/C=C/c1ccccc1)[C@]1(CCCOCCOCCOCCOC(=O)CCCC[C@@H]3SC[C@@H]4NC(=O)N[C@@H]43)C[C@@H](OC(=O)CO)[C@@]2(C)O1 — higher, 99.4%
- CN(C)c1ccc(-c2cc(-c3ccc(Nc4nc(Nc5ccccc5)nc(Nc5ccc(Cl)cc5)n4)cc3)nc(N)n2)cc1 — lower, 51.4%
- O=C1Nc2ccccc2/C1=N/N=C/c1c[nH]c2ccccc12 — higher, 92.7%
- CC(=O)Nc1nccs1 — higher, 112%
- CCCCC1COc2cccc3c(SCC(=O)N(C)c4cccc(Cl)c4)cc[n+]1c23 (centres undefined) — higher, 107%
- Cl.Fc1c[c-]c(-c2ccccn2)c(F)c1.[Pt].c1ccc(P(c2ccccc2)C([PH+](c2ccccc2)c2ccccc2)[PH+](c2ccccc2)c2ccccc2)cc1 — lower, 26.6%
- COc1cc2nc(Nc3ccc(F)cc3)nc(N)c2cc1OC — higher, 93.9%
- N#Cc1c(N)n2c(nc1=Nc1ccc([N+](=O)[O-])cc1)sc1cc(Cl)ccc12 — higher, 116%

With O=[N+]([O-])c1ccc(-c2cc3c(Nc4ccc(Cl)c(C(F)(F)F)c4)ncnc3s2)cc1 the growth was 8.01% (active).
With CC(C)(C)c1ccc(C(=O)Nc2sc3c(c2C(N)=O)CCC(=O)C3)cc1 the growth was -10.3% (active).
In the case of C=C1C(=O)O[C@H]2[C@H]1CC/C(COC(=O)/C=C\C(=O)NCc1ccc(Cn3c(=O)sn(-c4ccc(C#N)cc4)c3=O)cc1)=C\CC[C@@]1(C)O[C@@H]21, the growth is reported as -57.5% (active).
In the case of CC(C)c1ccc(NC(=O)Cc2ccc(Nc3ncnc4cc(-c5cnn(CCN(C)C)c5)ccc34)cc2)cc1, the growth is reported as -15.3% [30 µM] (active).
